“And” between values parts separate entries of the source, which are not always exact repeats. Identical values can stand only once. In all, about 200,000 compounds went through this assay and about 720 (0.36%) were called active. About 8% were inconclusive and are not listed. Calls follow the shape of the dose curve; as a rule, active = well fitted activation curve with a large enough effect; inconclusive = small, poorly fitted or top-dose-only effect, or effect the other way, or another doubt; inactive = flat fitted curve, though single readings scatter. The list shows a part of the results.
Biological target: Lysosomal alpha-glucosidase (Homo sapiens) (UniProt P10253)
Test: qHTS Assay for Activators of Human alpha-Glucosidase as a Potential Chaperone Treatment of Pompe Disease; also: nearly all actives have a fitted effect of over 80% in size
Conditions: purified enzyme, 4-MU-alpha-glucoside fluorescence, 20 min; series mostly up to 76.9 µM
Text: NIH Chemical Genomics Center [NCGC] NIH Molecular Libraries Probe Production centers Network [MLPCN] MLPCN Grant: 1R03MH084841-01 Assay Submitter (PI): Wei Zheng NCGC Assay Overview: Alpha-glucosidase is responsible for hydrolysis of terminal, non-reducing 1,4-linked alpha-D-glucose residues with release of alpha-D-glucose. It is a lysosomal hydrolase that is required for the degradation of a small percentage (1-3%) of cellular glycogen in human. Deficiency of this enzyme results in glycogen-storage disease type II (GSDII), also referred to as Pompe disease, an autosomal recessive disorder. Structurally normal glycogen is accumulated in lysosomes and cytoplasm in affected patients, primarily in muscle tissues. Excessive glycogen storage within lysosomes may interrupt normal functioning of other organelles and leads to cellular injury. In turn, this leads to enlargement and dysfunction of the entire organ involved (eg, cardiomyopathy and muscle weakness). It has reported that the improper folding and trafficking of alpha-glucosidase resulting from the genetic mutations may account for a significant number of Pompe patients. […] We optimized this alpha-glucosidase assay in 1536-well plate format for identifying the novel small molecule inhibitors with the structures other than the sugar analogs in order to develop the new pharmacological chaperones, but are also able to detect potential activators. In conjunction with assays against alpha-galactosidase (AID 1467), fluorogenic false positive compounds can be identified.
NCGC Assay Protocol Summary: This is a fluorogenic enzyme assay with 4-methylumbelliferyl-alpha-D-[…] as the substrate and human alpha-glucosidase as the enzyme preparation. Upon the hydrolysis of this fluorogenic substrate, the resulting product, 1. 4-methyllumbelliferone, can be excited at 365 nm and emits at 440 nm which can be detected by a standard fluorescence plate reader. Data were normalized to the controls for basal activity (without enzyme) and 100% activity (with enzyme). In the AC50 values were determined from concentration-response data modeled with the standard Hill equation. Assay buffer: 50 mM citric acid (titrated with potassium phosphate to pH 5.0), 0.005% Tween-20, pH 5.0. (pH 5.0 is an optimal condition for this enzyme assay) 1536-well assay protocol for the human alpha-glucosidase: (1) Add 2 ul/well of enzyme (4 nM final) (2) Add 23 nL compounds in DMSO solution. The final titration was 0.7 nM to 77 uM. (3) Add 1 ul of substrate (400 uM final) (4) Incubate at room temperature for 20 min. (5) Add 2 ul stop solution (1M NaOH and 1M Glycine mixture, pH 10) (6) Detect the assay plate in a ViewLux plate reader (PerkinElmer) with Ex=365 nm and Em=440nm. Keywords: Alpha-glucosidase, Pompe Disease, pharmacological chaperone, chaperone therapy, high throughput screening, alpha-glucosidase inhibitor, MLSMR, MLSCN, NIH Roadmap, qHTS and NCGC
Potency is read from the fitted curve at half-maximal effect.

Potency, active:
CC(C)Cn1c(-c2cccs2)nc2nc3ccccc3nc21 35.5 µM
COc1cc(=O)n(C)c2cc(N(C)C)ccc12 31.6 µM
Cc1cccn2c(=O)c3cc(C(=O)NCCCN4CCCC4=O)n(C)c3nc12 35.5 µM
Cc1cccc(S(=O)(=O)Nc2ccc(-c3nc4ccc(C)cc4s3)cc2)c1 31.6 µM
COc1ccc(-c2cn3cccnc3n2)cc1 35.5 µM
CC(=O)Nc1cc2ccc(OC(C)=O)cc2oc1=O 35.5 µM
O=C(c1cc2c(ccc3ccccc32)oc1=O)N1CCCC1 31.6 µM
Cc1ccc(-c2cn3cccnc3n2)cc1 35.5 µM
Cc1ccc(Cn2cccc(-c3nc4ccccc4s3)c2=O)cc1 28.2 µM
N=c1oc2cc(O)ccc2cc1C(=O)Nc1nc2ccccc2s1 35.5 µM
COc1cc2nc(N3CCN(C(=O)C4COc5ccccc5O4)CC3)nc(N)c2cc1OC (stereo not given) 39.8 µM
CC1(C)CN(c2ccc(-c3ccnc4ncnn34)cc2)C1=O 28.2 µM
Cc1ccc2nc3c(cc(C(=O)NCCCn4ccnc4)n3C)c(=O)n2c1 35.5 µM
CC(C)c1cc(NCCCN2CCOCC2)n2c(nc3ccccc32)c1C#N 31.6 µM
O=c1oc2cc(O)ccc2c2c1CCCC2 35.5 µM
CCC(C)n1c(-c2cccs2)nc2nc3ccccc3nc21 (stereo not given) 35.5 µM
O=c1c(-c2nc3ccccc3s2)cccn1Cc1ccc(Cl)c(Cl)c1 28.2 µM
CC(OC(=O)c1cc2c(ccc3ccccc32)oc1=O)c1nc2ccccc2s1 (stereo not given) 28.2 µM
N#Cc1c(C(F)(F)F)cc(-c2cccs2)nc1SCc1cccnc1 35.5 µM
C=CCn1c(-c2ccc(OC)cc2)nc2nc3ccccc3nc21 35.5 µM
N=c1oc2cc(O)ccc2cc1C(=O)Nc1ccccn1 35.5 µM
O=C(O)c1cc2c(ccc3ccccc32)oc1=O 35.5 µM
CCCn1c(-c2cccs2)nc2nc3ccccc3nc21 35.5 µM
COCCCn1cnc2oc3nc4ccccc4nc3c2c1=O 35.5 µM
CCOC(=O)c1cccc(-n2c(-c3ccc(OC)cc3)nc3nc4ccccc4nc32)c1 5.01 µM
O=C(NCCc1ccccc1)c1cnc2ccccn2c1=O 25.1 µM
O=c1c(-c2nc3ccccc3s2)cccn1Cc1ccc(Cl)cc1 10 µM
FC(F)(F)Oc1ccc(-c2cn3cccnc3n2)cc1 35.5 µM
Cc1[nH]c2ccccc2c1C(O)CN1CCN(c2cccc(C(F)(F)F)c2)CC1 (stereo not given) 35.5 µM
C=CCn1c(-c2cccs2)nc2nc3ccccc3nc21 35.5 µM
Cc1cccc(-n2c3nc(=O)[nH]c(=O)c-3cc3c(C)nn(-c4ccccc4)c32)c1 20 µM
Cc1ccc(-n2c3nc(=O)[nH]c(=O)c-3cc3c(C)nn(-c4ccccc4)c32)c(C)c1 25.1 µM
Cc1ccc(-c2cc(C(=O)NCCCn3ccnc3)c3ccccc3n2)s1 28.2 µM
O=C(O)C(=O)/C(=C\c1cccc(Cl)c1)c1ccc2ccccc2n1 28.2 µM
COc1ccc(-c2c(C#N)c(N)nc3c2CCc2ccccc2-3)cc1OC 35.5 µM
COC(=O)C1=CN(Cc2ccc(OC)cc2)C=C(C(=O)OC)C1c1cccs1 25.1 µM
Nc1cc(C(=O)O)c(Oc2ccc(Cl)cc2Cl)cc1C(=O)O 35.5 µM
COc1cc2nc(N(C)CCCNC(=O)C3CCCO3)nc(N)c2cc1OC (stereo not given) 35.5 µM
Cc1cccn2c(=O)c3cc(C(=O)N4CCN(C(=O)c5ccco5)CC4)n(C)c3nc12 35.5 µM
CCOC(=O)c1cc2c(ccc3ccccc32)oc1=O 35.5 µM
CCc1cc2c3c(c(=O)oc2cc1O)CCCC3 28.2 µM
O=c1c(-c2nc3ccccc3s2)cccn1Cc1ccccc1 39.8 µM
COc1cc2nc(N3CCN(C(=O)C4CCCO4)CC3)nc(N)c2cc1OC (stereo not given) 35.5 µM and 39.8 µM
CC(=O)Nc1cc2c(ccc3ccccc32)oc1=O 25.1 µM
Cc1cccc(-n2c3nc(=O)[nH]c(=O)c-3cc3c(C)nn(-c4ccccc4)c32)c1C 22.4 µM
Cc1cc(NCCCN2CCOCC2)n2c(nc3ccccc32)c1C#N 31.6 µM
COC(=O)C1=CN(Cc2ccc(OC)cc2)C=C(C(=O)OC)C1c1ccsc1 25.1 µM
COc1ccc(CNc2oc(-c3cccc4ccccc34)nc2C#N)cc1 28.2 µM
CCCCCn1c(N)c(C#N)c2nc3ccccc3nc21 35.5 µM
CCOP(=O)(OCC)C(NC(=O)c1cccs1)C(F)(F)F (stereo not given) 31.6 µM
CC1=CN2C(=NC(=O)CC2(C)C(=O)N(CC(=O)NC2CCCC2)c2ccccc2C)C=C1 (stereo not given) 35.5 µM
Cc1cc(=O)oc2c(CN(C)Cc3ccccc3)c(O)ccc12 35.5 µM
Nc1c(C(O)(C(F)(F)F)C(F)(F)F)ccc2ccccc12 35.5 µM
CCc1cc(=O)oc2c(C)c(O)c(CN(C)C)cc12 35.5 µM
Cc1cc(C)c2c(n1)nn1c(NCCCN(C)C)cc(C)nc21 39.8 µM
Cc1cc2c(C)cc(=O)oc2c2c1NCCC2 35.5 µM
N#Cc1c(C(F)(F)F)cc(-c2ccc(Cl)cc2)[nH]c1=O 39.8 µM
CCC(C)NC(=O)CCC(=O)Nc1ccc2nc(N3CC(C)CC(C)C3)cc(C)c2c1 (stereo not given) 31.6 µM
Cc1cc(-n2c(=O)c(C#N)cc3c(=O)n4ccccc4nc32)no1 35.5 µM
CCCCn1c(NS(=O)(=O)c2ccccc2)c(S(=O)(=O)c2ccc(C)cc2)c2nc3ccccc3nc21 35.5 µM
COc1ccc(CCNC(=O)CSc2nc(-c3ccc(OC)c(OC)c3)ccc2C#N)cc1 28.2 µM
CCCCn1c(NS(=O)(=O)c2ccc(C)cc2)c(S(=O)(=O)c2ccccc2)c2nc3ccccc3nc21 50.1 µM
COC(=O)c1ccc2nc(Nc3nc4ccc(F)cc4s3)sc2c1 12.6 µM
CCCCc1cc(=O)oc2c(CN(C)C)c(O)c(Cl)cc12 35.5 µM
Cc1c2c(n3c(nc4ccccc43)c1C#N)N(CCN1CCOCC1)CC2 5.62 µM
CC1CN(C(=O)c2cc3c(=O)n4ccccc4nc3s2)CC(C)O1 (stereo not given) 35.5 µM
CCCCN(C(=O)NC(=O)C1=C(N2CCOCC2)/C(=C/c2ccccc2)CC1)S(C)(=O)=O 31.6 µM
CCCCN(CC)CCCNC(=O)c1cc2cc3ccc(OC)cc3nc2o1 31.6 µM
CCCOc1cc(N(CC)CC)ccc1/C=C(/C#N)c1nc2ccc(C)cc2[nH]1 35.5 µM
Nc1ccc(-c2nc3ccc(-c4nc5ccccc5o4)cc3[nH]2)cc1 28.2 µM
CCNc1nc(N)c(C(=C(C#N)C#N)c2ccccc2)s1 35.5 µM
CC1CN(c2oc(-c3cccs3)nc2C#N)CC(C)O1 (stereo not given) 35.5 µM
Cc1ccc(C)c(-n2c(=O)c(C#N)cc3c(=O)n4ccccc4nc32)c1 35.5 µM
CCOC(=O)c1cnc2cc3c(cn2c1=O)CCCC3 28.2 µM
Cc1cc(=O)oc2cc(OC(=O)c3ccccc3)ccc12 25.1 µM
CCc1cc(=O)oc2cc(OC(C)=O)cc(OC(C)=O)c12 35.5 µM
CCCCc1c(C)c(C#N)c2[nH]c3ccccc3n2c1=O 22.4 µM
Cc1cc(C(F)(F)F)c(C#N)c(=O)[nH]1 31.6 µM
O=c1oc2cc(O)ccc2cc1-c1ccc(F)cc1 25.1 µM
Cc1ccc2c(c1)Cc1nc3ccccc3nc1-2 35.5 µM
Cn1c(C(=O)N2COCC2(C)C)cc2c(=O)n3ccccc3nc21 35.5 µM
COc1cccc(-c2ccc(C#N)c(OC(=O)c3ccc(Cl)cc3)n2)c1 35.5 µM
CCN(CC)Cc1c(O)c(Cl)cc2c3c(c(=O)oc12)CCCC3 35.5 µM
CCOC(=O)c1c(C)nc(C)c(C(=O)OCC)c1-c1ccccc1 31.6 µM
CCCN(CCC)CCCNC(=O)c1cc2cc3ccc(OC)cc3nc2o1 28.2 µM
Cc1ccc2nc(-c3ccc(NS(=O)(=O)c4ccc(F)cc4)cc3)sc2c1 35.5 µM
CC1CCCN(CCCNC(=O)c2coc3nc4ccccc4nc23)C1 (stereo not given) 22.4 µM
CCOc1cc(C2C3=C(CCCC3=O)N(CCC(=O)O)C3=C2C(=O)CCC3)ccc1OS(=O)(=O)c1ccc(C)cc1 35.5 µM
O=Cc1cn(-c2ccccc2)nc1-c1cc2cc(O)ccc2oc1=O 35.5 µM
C=CCn1c(N)c(C(=O)OC(C)(C)C)c2nc3ccccc3nc21 35.5 µM
CCCS(=O)(=O)n1nc(-c2ccc(Br)cc2)cc1N 39.8 µM
O=S(=O)(c1ccc(N2CCC(c3ccc(Cl)cc3)=N2)cc1)N(CCO)CCO 35.5 µM
COc1cccc(-c2cc(C(F)(F)F)c(C#N)c(=O)[nH]2)c1 35.5 µM
Clc1ccc(-c2nc3ncccn3c2Cl)cc1 22.4 µM
c1ccc(Cn2c(-c3ccco3)nc3nc4ccccc4nc32)cc1 35.5 µM

From PubChem BioAssay AID2242 (National Center for Advancing Translational Sciences (NCATS), 2010)
